Vaccinia mCherry: vaccinia inhibition (mCherry reporter) | Vaccinia virus mCherry reporter infection, fluorescence | Potency, µM (highest dose often 36.5 µM), inactives show top-dose activity change, negative = inhibition, actives largely listed as inhibitors | 310,000 compounds, 0.63% hits | AID 720579; calls by dose curve; tested in A549 cells; note: potency is the fitted concentration of half-maximal effect; nearly all actives have a fitted effect of over 35% in size
HCMV inh: blocks human cytomegalovirus replication | HFF cells, HCMV-luciferase reporter, 72 h; active compounds read low | activity change, negative = inhibition, % at 57.5 µM | 410,000 compounds, 4.5% hits | AID 1259415; in the data active = activity change below about -60%; inconclusive = no clear call, values can overlap the other calls; inactive = above about -39%
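Luciferase read-out from HCMV-luciferase-infected HFFs (MOI 1 PFU/cell) 72 h post infection at 37C; compounds added after 16 h cell attachment; activity normalized between buffer-only basal and Salinomycin (10uM) inhibitor controls.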
Vaccinia Venus: inhibitors of vaccinia virus (Venus reporter). Potency, µM (series often up to 36.5 µM), inactives show at the top dose activity change, negative = inhibition, usual class: inhibitors. Vaccinia virus Venus reporter expression, fluorescence. AID 720580. 330,000 compounds, 0.46% hits; calls by dose curve; tested in A549 cells; note: potency is the fitted concentration of half-maximal effect; nearly all actives have a fitted effect of over 30% in size
FMDV inh: foot and mouth disease virus antiviral activity; FMDV antiviral cell-based qHTS; Potency, µM (top dose mostly 57.9 µM), for inactives: at the top dose activity change, negative = inhibition, most hits filed as inhibitors; 410,000 compounds, 1.2% hits; calls by dose curve; tested in HEK293T cells; note: read-out not given here; potency is the fitted concentration of half-maximal effect; nearly all actives have a fitted effect of over 45% in size
LASV entry inh: Lassa virus entry inhibition; Lassa virus pseudotype entry inhibition, cell reporter; Potency, µM (highest dose often 37.9 µM), for the others: top-dose activity change, negative = inhibition, actives largely listed as inhibitors; 300,000 compounds, 1.2% hits; calls by dose curve; tested in HEK293 cells; note: potency is the fitted concentration of half-maximal effect; nearly all actives have a fitted effect of over 50% in size
Marburg entry inh: blocks Marburg virus binding to or entry into cells. Marburg virus pseudotyped entry inhibition, cell reporter. Potency, µM (titrated, usually from 37.8 µM), for the others: at the highest dose activity change, negative = inhibition, hits mostly inhibitors. 300,000 compounds, 1.8% hits; calls by dose curve; tested in HEK293 cells; note: potency is the fitted concentration of half-maximal effect
The depositor's hits bear a star; i = inactive; u = inconclusive; x = no result shown; + = active, no number; [ ] = another dose, or the depositor's remark. Sampled rows, rich in hits. Any-hit rate of the full collection: about 6.5%. % is set by controls: 0 for no effect and ±100 for the full control effect.

SMILES	Vaccinia mCherry	HCMV inh	Vaccinia Venus	FMDV inh	LASV entry inh	Marburg entry inh
O=C(CNC(=O)C12CC3CC(CC(C3)C1)C2)N1CCN(S(=O)(=O)c2cccs2)CC1	u	u	-23%	0%	-22%	-23%
N#CC1=C(N)NC(SCc2ccc(Cl)cc2)=C(C#N)C12CCCCC2	x	37	u	0%	u	11µM*
Cc1ccc2c(c1)COc1c3ccc(C(=O)O)cc3nn1-2	-4%	0	-11%	10µM*	x	x
O=C(Nc1ccc(Cl)cc1)C1=Cc2cc(Cl)ccc2OC1	-20%[1.46 µM]	-24	u	u	8%	1%
Cc1nc(N/N=C/c2ccccn2)sc1C	u	-98*	u	-30%	1.8µM*	1.3µM*
COc1ccc(Nc2nc(NC(C)(C)C)nc(N3CCCC3)n2)c(OC)c1	x	-89*	x	u	-21%	5.2µM*
COc1cc2[nH]c(=O)n(Cc3ccc(C(=O)N4CCN(c5cccc(C)c5C)CC4)cc3)c(=O)c2cc1OC	-12%	-108*	-14%	-1%	-2%[46.1 µM]	12%[46.1 µM]
CCNc1nc(NCC)n2c(SC(C(=O)Nc3cc(Cl)cc(Cl)c3)c3ccccc3)nnc2n1 (stereo unspecified)	-9%	-101*	4%	-1%	-2%	21%
Cc1ccc(-c2csc3ncnc(NS(=O)(=O)c4ccc(Cl)cc4)c23)cc1	-15%	u	-23%	-5%	u	-2%
Cc1ccc(S(=O)(=O)N2CCN(c3nc(-c4ccc(CN5CCOCC5)s4)nc4ccccc34)CC2)cc1	-1%	x	-12%	x	x	x
COC(=O)/C=c1\s/c(=C(/C#N)C(=O)N2CCCCC2)n(-c2ccccc2)c1=O	x	x	x	x	x	-33%
COc1ccc(CCNC(=O)C(=O)NCC2OCCN2S(=O)(=O)c2ccc(Br)cc2)cc1OC (stereo unspecified)	i	20	-6%	-17%	u	u
Cc1ccc([C@@H]2CC(=O)[C@@H]3CN(S(=O)(=O)c4ccccc4C)[C@H](c4ccc(Cl)cc4)C[C@@H]3N2S(=O)(=O)c2ccc(C)cc2)cc1	-22%	-94*	-29%	u	x	x
O=C(c1ccc(Cl)c(S(=O)(=O)N2CCCCC2)c1)N1CCN(c2ccccc2)CC1	-9%	-77*	-19%	u	u	u
CCOC(=O)CN1C(=O)[C@@]2(CC(C)=C[C@@H](COCc3ccccc3)O2)c2ccccc21	x	x	x	x	u	7%[14.2 µM]
CC(=O)N1CCc2cc(Br)cc(S(=O)(=O)CCC(=O)N3CCN(c4ccc(F)cc4)CC3)c21	-7%	-3	-9%	11%	3%[46.1 µM]	u
Cc1cccc(NC(=O)CSc2nc(=O)n(CCN3CCOCC3)c3c2CCC3)c1C	-10%[7.34 µM]	-36	-10%[7.34 µM]	-16%	-3%[46.1 µM]	x
CCc1ccc(C(=O)COC(=O)c2cc([N+](=O)[O-])ccc2N2CCOCC2)cc1	u	-35	-22%	-4%	u	3.2µM*
COc1ccc(C2(O)CC3CCC(C2)N3c2cc(C)nc(-c3ccccc3)n2)cc1 (stereo unspecified)	-12%	-30	-30%	u	2%	12µM*
COc1cccc(N2CCN(C(=O)c3cnn(-c4ccccc4Cl)c3C3CCN(C(=O)OC(C)(C)C)CC3)CC2)c1	-13%	9	-5%	-15%	u	x
O=C1/C(=C/c2ccc(F)cc2)SC(=S)N1CC(=O)N1CCCCC1c1cccnc1 (stereo unspecified)	x	-83*	x	-1%	x	x
Cc1cc(=O)[nH]c2nnc(SCc3c(F)cccc3Cl)n12	i	-36	-15%	13%	-8%[46.1 µM]	x
Cc1cc(N)n2nc(C(F)(F)F)nc2n1	-11%	-92*	-8%	-1%	6%[46.1 µM]	7%[46.1 µM]
Cc1ccc(-c2cn(CCC(=O)O)c(=O)cn2)cc1	x	-9	x	x	x	x
COc1ccccc1C(=O)N1c2ncnn2C2(CCCCC2)[C@@H]2CCCC[C@@H]21	-13%	-5	-6%	-16%	2%[46.1 µM]	-9%[46.1 µM]
CC1=C/C(=N\OS(=O)(=O)c2ccccc2)C(C)=CC1=O	u	-100*	-26%	4.5µM*	u	u
CCCCc1ccccc1NC(=S)NC1CCCC1	i	-66*	4%	7%	u	-15%[46.1 µM]
O=C(NN=Cc1ccc(N(CCCl)CCCl)cc1)c1cccnc1	-16%	-4	-4%	12%	u	5.6µM*
CCOc1ccc(/C=C/c2nc(C#N)c(N3CCN(CC)CC3)o2)cc1	-19%	-20	-14%	-4%	-3%[46.1 µM]	-13%[46.1 µM]
CCOC(=O)N1CCN(C(=O)COC(=O)c2cc(Cl)c(O)c(Cl)c2)CC1	i	-73*	-1%	0%	-20%	6%[46.1 µM]
